From PubChem BioAssay (NCI)
About 83,000 compounds went through this panel and 20% of them were active in at least one assay; those are over-represented in the sample as a whole.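 Cells were grown in 96-well plates and exposed to the test compound at a single concentration for 48 hours; results are reported as percent growth, with values below 10 considered active.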 Values without a mark were called inactive. Active and inactive are the calls of the source.

Tests used:
Assay in all cases: NCI-60 one-dose screen, 48 h (100 = growth as untreated, 0 = no growth, -100 = all killed)
Conditions in all cases: 10 µM unless noted
[1] = system: RPMI-8226 leukemia
[2] = system: OVCAR-8 ovarian
[3] = system: OVCAR-5 ovarian
[4] = system: OVCAR-4 ovarian
[5] = system: SK-OV-3 ovarian
[6] = system: IGROV1 ovarian
[7] = system: OVCAR-3 ovarian
[8] = system: HS 578T breast
[9] = system: NCI/ADR-RES ovarian
[10] = system: T-47D breast
[11] = system: BT-549 breast
[12] = system: MDA-MB-435 melanoma
[13] = system: SW-620 colon
[14] = system: MCF7 breast
[15] = system: HCT-116 colon
[16] = system: HCC-2998 colon
[17] = system: KM12 colon

| SMILES | growth [1] | growth [2] | growth [3] | growth [4] | growth [5] | growth [6] | growth [7] | growth [8] | growth [9] | growth [10] | growth [11] | growth [12] | growth [13] | growth [14] | growth [15] | growth [16] | growth [17] |
| --- | --- | --- | --- | --- | --- | --- | --- | --- | --- | --- | --- | --- | --- | --- | --- | --- | --- |
| Cc1ccc(/C=C/c2c(C(=O)/C=C/c3ccc(Cl)cc3)c(C)nc3ccccc23)cc1 | -31.7% (active) | 13% | -33.4% (active) | 6.64% (active) | 55.1% | 1.39% (active) | -46.2% (active) | -5.28% (active) | -21.6% (active) | 1.89% (active) | -10.4% (active) | -47.5% (active) | -33.1% (active) | 12.8% | -59.6% (active) | -82.1% (active) | -24.9% (active) |
| CC(=O)OC[C@H]1OC(Sc2sc(C(=O)c3ccc(Br)cc3)c(N)c2-c2nc3ccccc3s2)[C@H](OC(C)=O)[C@@H](OC(C)=O)[C@@H]1OC(C)=O (some centres undefined) | 43% | 46.1% | 65.7% | 12.9% | 96.6% | 45.6% | 76.2% | 43% | 57.9% | 73.7% | 80.7% | 80.7% | 54% | 62.7% | 18.7% | 75.9% | 78.3% |
| Cc1c(C(=O)NC(Cc2ccccc2)C(O)C(=O)NCc2ccc(F)cc2)[nH]c2ccccc2c1=O (centres undefined) | 105% | 103% | 91% | 107% | 104% | 103% | 114% | 99% | 107% | 102% | 108% | 101% | 114% | 104% | 104% | 118% | 102% |
| COC(=O)c1c2c(c(C)[n+]([O-])c1C)C(=O)C(NCc1ccc(F)c(Cl)c1)=CC2=O | 20.6% | -14.5% (active) | 38.2% | -96.4% (active) | 87.2% | 3.18% (active) | -21.3% (active) | 68% | 0.134% (active) | -5.44% (active) | 43.7% | -82.4% (active) | 5.47% (active) | -32.8% (active) | 0.429% (active) | 13.3% | 11.5% |
| C=C(C)[C@@H]1CC[C@]2(C(=O)NC3CCCCC3)CC[C@]3(C)[C@H](CC[C@@H]4[C@@]5(C)CCCNC(C)(C)[C@@H]5CC[C@]43C)[C@@H]12 | -32.5% (active) | -16.7% (active) | 82.8% | 44.6% | 95.8% | 55.1% | 64.8% | 78.8% | 57.7% | -32.8% (active) | 85.4% | 6.98% (active) | -76.1% (active) | 16.5% | -13.8% (active) | -16% (active) | 16.7% |
| COc1ccc(/C=C/c2c(C(=O)/C=C/c3ccc(F)cc3)c(C)nc3ccccc23)cc1 | -8.58% (active) | 41.3% | 50.9% | 56% | 75.9% | 38.8% | 37.5% | 70.5% | 33.1% | 30.6% | 67.5% | 41% | 15.7% | 17% | 3.18% (active) | 34.6% | 58.3% |
| C[C@H]1[C@H]2[C@H]3CC[C@@H]4[C@@]5(C)C/C(=C/c6cccnc6)C(=O)C(C)(C)[C@@H]5CC[C@@]4(C)[C@]3(C)CC[C@]23CO[C@]1(C)[C@@H](C(=O)/C=C\c1cccnc1)C3 | 5.06% (active) | -13.6% (active) | -4% (active) | 18.6% | 58.9% | 1.25% (active) | -43.7% (active) | 11.2% | 2.97% (active) | 24.6% | -20.1% (active) | -7.3% (active) | -26.4% (active) | 9.88% (active) | -45.6% (active) | -67.2% (active) | -55.6% (active) |
| CC1=CN2C(=O)C3C4=C(CCCC4)SC3N=C2CN1c1c(C)cccc1C (centres undefined) | 54.4% | 109% | 94% | 93.3% | 114% | 107% | 93.9% | 103% | 99.6% | 81.1% | 108% | 94.4% | 88.9% | 112% | 55% | 97.3% | 97.4% |
| CC(=O)O[C@]1(C(C)=O)CCC2C3C[C@H](C)C4=CC(=O)CC[C@]4(C)C3CC[C@@]21C (some centres undefined) | 58.9% | 91.7% | 90.6% | 93% | 81.9% | 81.6% | 115% | 130% | 79.6% | 95.3% | 63.6% | 104% | 112% | 90.1% | 83.6% | 106% | 103% |
| COC(=O)c1c2c(c[n+]([O-])c1C)C(=O)C=CC2=O | 57.6% | 35.3% | 118% | -13.2% (active) | 97% | 2.42% (active) | -66.3% (active) | 86.3% | 97.1% | -11.9% (active) | 71.4% | -81.8% (active) | 0.106% (active) | -62% (active) | -9.77% (active) | 88.1% | 98.7% |
| Cc1c2c(c(C)c3c1oc1cc(O)ccc13)C(=O)N(CCN1CCCCC1)C2=O | 74.6% | 64.2% | 114% | 94.1% | 105% | 82.8% | 99.1% | 89.8% | 81.7% | 91.1% | 97.7% | 93.3% | 67.8% | 90.3% | 67.4% | 93.6% | 83.9% |
| CCOC(CN=Cc1cc(C)c2[nH]c3ccccc3c2c1C)OCC | 88.7% | 94.7% | 83.4% | 97.8% | 111% | 102% | 104% | 123% | 101% | 94.4% | 83.2% | 97.8% | 99.1% | 88.9% | 94.4% | 113% | 106% |
| CN1C(=O)N(C)C2C1NN=c1s/c(=C\c3ccccc3)c(=O)n12 (centres undefined) | 61.6% | 60% | 66.6% | 66.6% | 47.6% | 46.4% | 8.76% (active) | 40.7% | 32.5% | 37.9% | 55.5% | -26.1% (active) | 21.7% | 15.4% | 22.5% | 82.5% | 23.3% |
| CN(Cc1cnc2nc(N)nc(N)c2n1)c1ccc(C(=O)N[C@@H](CCc2nn[nH]n2)c2nn[nH]n2)cc1 | 44.1% | 32.8% | 56.1% | 91% | 82.8% | 45.6% | 53% | 76.2% | 40.4% | 75.9% | 53.2% | 38.5% | 20.1% | 17% | 18.3% | 52.6% | 33% |
| CC1=C([Se]CC(OC(=O)CC[Se]c2ccccc2)C(=O)NCCCCCC(=O)OCc2ccccc2)C(=O)c2ccccc2C1=O (centres undefined) | 49.1% | 10.6% | 39.7% | 42.5% | 39.4% | 15.9% | -3.7% (active) | -13.4% (active) | 11.9% | 56% | 39.9% | 20% | 104% | 30.2% | -3.51% (active) | 72% | 9.71% (active) |
| COc1cc(/C=N/n2c(CN3CCOCC3)nc3ccccc3c2=O)cc(OC)c1OC | 107% | 96.1% | 97.4% | 104% | 103% | 98.3% | 106% | 105% | 101% | 94.4% | 103% | 102% | 106% | 99.4% | 94.5% | 104% | 101% |
| Cc1c(C(=O)N[C@@H](Cc2ccccc2)C(=O)C(=O)NCCc2ccccc2)[nH]c2ccccc2c1=O | 89.8% | 98.6% | 102% | 94% | 107% | 95.3% | 105% | 105% | 100% | 101% | 124% | 101% | 105% | 92.3% | 106% | 100% | 103% |
